According to PubChem BioAssay (EPA / NIEHS):
Records with an inconclusive call do not appear. The source made the active and inactive calls. The calls were made as follows, unless noted: active = hit-call score of the fitted dose curve at least 0.9, where 1 is the maximum; inactive = score below 0.9.

How the values were obtained:
[1] = ATG_CRE_CIS: Attagene CIS-FACTORIAL HepG2 Assay for human cAMP Responsive Element (CRE) binding protein 3 (AID 2282926); settings: HepG2 CRE cis-reporter, Attagene multiplexed mRNA; actives raise or lower the signal
Outline: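 Induced reporter mRNA from a CRE cis element, measured in HepG2 among many multiplexed units at 24 h. Detection used RT-PCR plus capillary electrophoresis of fluorescent fragments; DMSO served as negative control.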

[2] = ATG_DR4_LXR_CIS: Attagene CIS-FACTORIAL HepG2 Assay for human Liver X Receptor (LXR), DR4 submotif (AID 2282929); settings: HepG2 Attagene DR4 cis-reporter, mRNA transcription; actives raise or lower the signal
Outline: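 Cells were transfected with multiple reporter transcription units, exposed to chemicals for 24 hours, then lysed for RNA. Reporter mRNA induction was measured by RT-PCR with capillary electrophoresis detection and fitted in both directions relative to DMSO.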

[3] = target: Transcription factor E2F1 (Homo sapiens) (UniProt Q01094); assay: ATG_E2F_CIS: Attagene CIS-FACTORIAL HepG2 Assay for human E2F Transcription Factor 1 (AID 2282935); settings: HepG2 Attagene cis-reporter, E2F reporter RNA transcripts; actives raise or lower the signal
Sequence of Transcription factor E2F1 (Homo sapiens) (Q01094 whole entry, looked up): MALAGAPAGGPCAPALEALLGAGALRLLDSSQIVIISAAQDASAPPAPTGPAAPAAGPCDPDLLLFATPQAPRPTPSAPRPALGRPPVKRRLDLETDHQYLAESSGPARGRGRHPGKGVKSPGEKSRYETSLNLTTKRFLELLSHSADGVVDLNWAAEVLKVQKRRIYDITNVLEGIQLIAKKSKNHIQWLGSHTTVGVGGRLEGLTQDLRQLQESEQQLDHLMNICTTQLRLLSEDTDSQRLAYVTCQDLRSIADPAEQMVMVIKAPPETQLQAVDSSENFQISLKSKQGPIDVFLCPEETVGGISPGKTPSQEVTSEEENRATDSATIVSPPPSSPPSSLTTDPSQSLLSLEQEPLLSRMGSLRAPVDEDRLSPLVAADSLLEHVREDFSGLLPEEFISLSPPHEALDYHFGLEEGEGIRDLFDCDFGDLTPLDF
Outline: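 Liver-derived HepG2 cells expressing transfected promoter-driven reporter units received test chemical for 24 hours. Signal gains or losses were fitted bidirectionally against DMSO.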

[4] = ATG_GRE_CIS: Attagene CIS-FACTORIAL HepG2 Assay for human Glucocorticoid Response Elements (GRE) (AID 2282947); settings: HepG2 GRE cis-reporter, Attagene multiplex mRNA; actives raise or lower the signal
Outline: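 Fluorescence intensity of reporter-specific cDNA fragments, separated by capillary electrophoresis, provides the signal. Constructs carry cis-regulating promoters in transiently transfected HepG2 liver cells; 24 h incubation; fitting is bidirectional against DMSO.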

[5] = target: Hypoxia-inducible factor 1-alpha (Homo sapiens) (UniProt Q16665); assay: ATG_HIF1a_CIS: Attagene CIS-FACTORIAL HepG2 Assay for human Hypoxia Inducible Factor 1 (HIF1A) (AID 2282951); settings: HepG2 Attagene cis-factorial HIF1a reporter transcription; actives raise or lower the signal
Sequence of Hypoxia-inducible factor 1-alpha (Homo sapiens) (Q16665 whole entry, looked up): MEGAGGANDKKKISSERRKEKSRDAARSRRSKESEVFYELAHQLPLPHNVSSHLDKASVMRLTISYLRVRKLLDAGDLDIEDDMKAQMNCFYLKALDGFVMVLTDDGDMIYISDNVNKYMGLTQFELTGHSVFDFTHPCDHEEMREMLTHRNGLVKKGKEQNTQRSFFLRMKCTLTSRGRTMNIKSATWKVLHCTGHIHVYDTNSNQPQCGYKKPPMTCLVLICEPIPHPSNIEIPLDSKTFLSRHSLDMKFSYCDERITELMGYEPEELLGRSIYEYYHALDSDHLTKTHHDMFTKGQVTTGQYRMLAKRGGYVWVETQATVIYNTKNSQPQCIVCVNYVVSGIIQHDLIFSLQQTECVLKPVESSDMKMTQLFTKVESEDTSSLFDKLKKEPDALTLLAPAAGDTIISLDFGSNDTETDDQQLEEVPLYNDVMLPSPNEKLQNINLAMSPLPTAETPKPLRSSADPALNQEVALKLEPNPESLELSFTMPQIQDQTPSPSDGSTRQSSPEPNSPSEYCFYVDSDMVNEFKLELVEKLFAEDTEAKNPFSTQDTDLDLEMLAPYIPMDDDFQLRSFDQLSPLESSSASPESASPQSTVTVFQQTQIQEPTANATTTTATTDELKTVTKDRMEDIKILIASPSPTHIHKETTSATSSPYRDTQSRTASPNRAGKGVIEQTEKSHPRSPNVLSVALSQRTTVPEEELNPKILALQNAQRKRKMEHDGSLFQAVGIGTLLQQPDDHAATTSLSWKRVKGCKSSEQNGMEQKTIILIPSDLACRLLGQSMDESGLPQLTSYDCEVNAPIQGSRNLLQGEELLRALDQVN
Outline: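 Measures endogenous transcription-factor activity through cis-regulated reporter mRNA in HepG2. Cells dosed 24 h; transcripts quantified by RT-PCR with 6-FAM-labelled products separated by capillary electrophoresis; DMSO serves as negative control.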

[6] = target: Hepatocyte nuclear factor 6 (Homo sapiens) (UniProt Q9UBC0); assay: ATG_HNF6_CIS: Attagene CIS-FACTORIAL HepG2 Assay for human Hepatocyte Nuclear Factor 6 (HNF6) (AID 2282952); settings: HepG2 Attagene cis-factorial HNF6 reporter transcription; actives raise or lower the signal
Sequence of Hepatocyte nuclear factor 6 (Homo sapiens) (Q9UBC0 whole entry, looked up, the tested form may be a part): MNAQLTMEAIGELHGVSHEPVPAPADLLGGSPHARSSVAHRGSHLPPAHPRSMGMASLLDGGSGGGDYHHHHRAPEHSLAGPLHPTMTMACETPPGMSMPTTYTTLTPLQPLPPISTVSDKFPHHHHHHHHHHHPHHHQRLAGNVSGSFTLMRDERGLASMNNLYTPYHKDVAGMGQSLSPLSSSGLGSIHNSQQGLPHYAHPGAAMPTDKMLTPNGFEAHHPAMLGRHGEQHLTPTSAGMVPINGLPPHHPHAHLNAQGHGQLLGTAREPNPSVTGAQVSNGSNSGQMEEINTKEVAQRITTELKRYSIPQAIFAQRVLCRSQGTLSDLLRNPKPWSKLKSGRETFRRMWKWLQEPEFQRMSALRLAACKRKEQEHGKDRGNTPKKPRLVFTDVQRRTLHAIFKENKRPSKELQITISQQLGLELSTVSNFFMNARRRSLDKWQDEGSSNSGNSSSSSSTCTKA
Outline: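 First, HepG2 cells were transfected with the multiplexed cis reporter library and dosed with chemical for 24 h. Next, RNA was reverse-transcribed, PCR-amplified and fluorescently labelled. Finally, HpaI-digested fragments were read by capillary electrophoresis.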

[7] = target: Heat shock factor protein 1 (Homo sapiens) (UniProt Q00613); assay: ATG_HSE_CIS: Attagene CIS-FACTORIAL HepG2 Assay for human Heat Shock Transcription Factor 1 (HSE) (AID 2282953); settings: HepG2 HSE cis-reporter, Attagene RNA transcription; actives raise or lower the signal
Sequence of Heat shock factor protein 1 (Homo sapiens) (Q00613 whole entry, looked up, the tested form may be a part): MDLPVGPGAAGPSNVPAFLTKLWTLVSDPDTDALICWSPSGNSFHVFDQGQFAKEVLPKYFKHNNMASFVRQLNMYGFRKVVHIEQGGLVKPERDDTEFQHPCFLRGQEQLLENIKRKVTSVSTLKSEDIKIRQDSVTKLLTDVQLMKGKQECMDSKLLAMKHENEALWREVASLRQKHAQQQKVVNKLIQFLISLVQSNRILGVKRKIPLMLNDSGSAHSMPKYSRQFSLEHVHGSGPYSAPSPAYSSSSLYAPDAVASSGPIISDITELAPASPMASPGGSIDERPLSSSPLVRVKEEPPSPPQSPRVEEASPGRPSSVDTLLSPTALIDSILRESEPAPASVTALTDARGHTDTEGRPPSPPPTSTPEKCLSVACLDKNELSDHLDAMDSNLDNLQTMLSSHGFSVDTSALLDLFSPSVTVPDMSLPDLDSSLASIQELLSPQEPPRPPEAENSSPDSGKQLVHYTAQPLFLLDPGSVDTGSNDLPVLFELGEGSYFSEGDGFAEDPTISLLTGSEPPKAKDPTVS
Outline: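 Endogenous transcription factor activity captured via cis-promoter reporter units transfected into HepG2; treatment lasted 24 h. Fluorescence intensity of reporter fragments analysed with bidirectional curve fitting, DMSO baseline.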

[8] = ATG_TCF_b_cat_CIS: Attagene CIS-FACTORIAL HepG2 Assay for human T-Cell-Factor with beta-catenin (TCF/b-cat) (AID 2282965); settings: HepG2 TCF/beta-catenin cis-reporter transcription, actives raise or lower the signal
Outline: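 HepG2 cells transiently transfected with cis-promoter-driven multiplexed reporter units; reporter mRNA measured 24 h after dosing by RT-PCR, FAM labelling, HpaI digestion and capillary electrophoresis. Bidirectional fitting relative to DMSO baseline.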

[9] = target: Transcriptional activator Myb (Homo sapiens) (UniProt P10242); assay: ATG_Myb_CIS: Attagene CIS-FACTORIAL HepG2 Assay for human Myeloblastosis (Myb) Proto-Oncogene Transcription Factor (AID 2282986); settings: HepG2 Attagene CIS-FACTORIAL Myb reporter transcription; actives raise or lower the signal
Sequence of Transcriptional activator Myb (Homo sapiens) (P10242 whole entry, looked up): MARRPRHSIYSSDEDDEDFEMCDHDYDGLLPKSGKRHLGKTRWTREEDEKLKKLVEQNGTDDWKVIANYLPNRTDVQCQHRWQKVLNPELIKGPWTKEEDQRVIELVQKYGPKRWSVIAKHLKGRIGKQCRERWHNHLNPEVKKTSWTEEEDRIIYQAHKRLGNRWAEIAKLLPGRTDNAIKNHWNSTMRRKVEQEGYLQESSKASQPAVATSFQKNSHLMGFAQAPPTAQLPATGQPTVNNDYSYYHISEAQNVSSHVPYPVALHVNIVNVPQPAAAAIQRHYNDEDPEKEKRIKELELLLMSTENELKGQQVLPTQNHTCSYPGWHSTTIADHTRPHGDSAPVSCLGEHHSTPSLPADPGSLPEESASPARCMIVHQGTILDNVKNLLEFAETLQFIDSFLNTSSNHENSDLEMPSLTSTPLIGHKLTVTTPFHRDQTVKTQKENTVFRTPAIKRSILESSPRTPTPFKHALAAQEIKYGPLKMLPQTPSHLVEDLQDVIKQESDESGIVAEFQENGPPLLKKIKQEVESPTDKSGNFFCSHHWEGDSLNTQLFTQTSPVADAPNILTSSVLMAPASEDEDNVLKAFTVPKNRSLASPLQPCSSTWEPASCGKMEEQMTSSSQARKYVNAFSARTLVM
Outline: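 Steps: transfect HepG2 with cis-regulated reporter units; dose with chemical for 24 h; isolate RNA, reverse-transcribe, PCR-amplify and FAM-label reporter sequences; digest with HpaI; resolve by capillary electrophoresis. Activity fitted in both directions relative to DMSO.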

[10] = target: Nuclear respiratory factor 1 (Homo sapiens) (UniProt Q16656); assay: ATG_NRF1_CIS: Attagene CIS-FACTORIAL HepG2 Assay for human Nuclear Respiratory Factor 1 (NRF1) Orphan Gene (AID 2282987); settings: HepG2 NRF1 cis-element reporter, Attagene multiplex; actives raise or lower the signal
Sequence of Nuclear respiratory factor 1 (Homo sapiens) (Q16656 whole entry, looked up, the tested form may be a part): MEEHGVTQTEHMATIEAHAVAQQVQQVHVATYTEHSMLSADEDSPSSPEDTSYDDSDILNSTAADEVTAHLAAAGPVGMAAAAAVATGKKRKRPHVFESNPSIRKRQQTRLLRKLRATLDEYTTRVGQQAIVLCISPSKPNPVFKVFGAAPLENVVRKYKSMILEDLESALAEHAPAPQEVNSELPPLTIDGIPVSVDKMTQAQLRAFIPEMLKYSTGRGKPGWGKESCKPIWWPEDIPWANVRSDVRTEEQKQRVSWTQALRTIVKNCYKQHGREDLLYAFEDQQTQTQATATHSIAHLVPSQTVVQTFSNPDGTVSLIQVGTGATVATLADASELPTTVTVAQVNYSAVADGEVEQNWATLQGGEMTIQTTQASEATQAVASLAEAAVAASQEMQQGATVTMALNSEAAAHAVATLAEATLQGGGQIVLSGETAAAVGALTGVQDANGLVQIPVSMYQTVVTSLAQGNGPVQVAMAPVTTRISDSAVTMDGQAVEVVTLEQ
Outline: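 Fluorescence intensity of labelled reporter cDNA fragments, resolved by capillary electrophoresis, served as readout for NRF1 cis-element activity. Transiently transfected HepG2 cells were dosed for 24 hours; activity in either direction was fitted against DMSO negative control.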

[11] = ATG_NFI_CIS: Attagene CIS-FACTORIAL HepG2 Assay for human Nuclear Factor I (NFI) (AID 2282989); settings: HepG2 cis-regulatory reporter, NFI response element transcription; actives raise or lower the signal
Outline: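 Cells: human liver HepG2, transiently transfected with promoter-regulated reporter transcription units. Exposure 24 h. Detection: fluorescent RT-PCR products separated by capillary electrophoresis, normalised to DMSO negative control.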

[12] = ATG_NRF2_ARE_CIS: Attagene CIS-FACTORIAL HepG2 Assay for human Nuclear Factor Erythroid 2 Related Factor 2 (NFR2) response to Antioxidant Response Elements (ARE) (AID 2282992); settings: HepG2 Attagene ARE/NRF2 reporter, transcription factor activity; actives raise or lower the signal;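 as to AC50: reporter mRNA level measured by RT-PCR and capillary electrophoresis fluorescence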
Outline: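 Fluorescence intensity of reporter-specific cDNA fragments, separated by capillary electrophoresis, reflects mRNA induction in transfected HepG2 cells at 24 h. Activity is fitted bidirectionally, DMSO serving as baseline.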

[13] = ATG_Oct_MLP_CIS: Attagene CIS-FACTORIAL HepG2 Assay for human Octamer-Binding Transcription Factor (Oct) (AID 2282993); settings: HepG2 Attagene cis-factorial Oct reporter, mRNA; actives raise or lower the signal
Outline: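 HepG2, transient MRTU transfection, cis promoter elements; 24 h dosing; RT-PCR/CE fluorescence read-out of reporter mRNA; fit both directions vs DMSO.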

[14] = target: Cellular tumor antigen p53 (Homo sapiens) (UniProt P04637); assay: ATG_p53_CIS: Attagene CIS-FACTORIAL HepG2 Assay for human p53 Transcription Factor (AID 2282994); settings: HepG2 p53 cis-element reporter, Attagene mRNA; actives raise or lower the signal
Sequence of Cellular tumor antigen p53 (Homo sapiens) (P04637 whole entry, looked up): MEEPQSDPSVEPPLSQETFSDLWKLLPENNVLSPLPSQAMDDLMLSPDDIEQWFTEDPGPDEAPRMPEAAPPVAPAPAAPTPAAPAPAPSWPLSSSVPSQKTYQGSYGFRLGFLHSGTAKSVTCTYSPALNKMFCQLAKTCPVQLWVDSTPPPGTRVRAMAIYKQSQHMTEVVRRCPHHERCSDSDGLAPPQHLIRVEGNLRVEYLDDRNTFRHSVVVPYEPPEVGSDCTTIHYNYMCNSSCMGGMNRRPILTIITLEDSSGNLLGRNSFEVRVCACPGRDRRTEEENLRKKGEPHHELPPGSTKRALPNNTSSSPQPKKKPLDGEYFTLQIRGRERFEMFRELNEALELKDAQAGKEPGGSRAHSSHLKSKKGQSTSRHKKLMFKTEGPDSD
Outline: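 Transiently transfected HepG2 (multiple cis reporter transcription units); exposure 24 h; reporter RNA via RT-PCR, 6-FAM extension, 2 h HpaI digest at 37 C, CE detection; DMSO baseline.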

[15] = target: Nuclear receptor subfamily 1 group I member 2 (Homo sapiens) (UniProt O75469); assay: ATG_PXR_TRANS: Attagene TRANS-FACTORIAL HepG2 Assay for human Pregnane X Receptor (PXR) (AID 2283008; active = hit-call score of the fitted dose curve at least 0.9, where 1 is the maximum)
Sequence of Nuclear receptor subfamily 1 group I member 2 (Homo sapiens) (O75469 whole entry, looked up, the tested form may be a part): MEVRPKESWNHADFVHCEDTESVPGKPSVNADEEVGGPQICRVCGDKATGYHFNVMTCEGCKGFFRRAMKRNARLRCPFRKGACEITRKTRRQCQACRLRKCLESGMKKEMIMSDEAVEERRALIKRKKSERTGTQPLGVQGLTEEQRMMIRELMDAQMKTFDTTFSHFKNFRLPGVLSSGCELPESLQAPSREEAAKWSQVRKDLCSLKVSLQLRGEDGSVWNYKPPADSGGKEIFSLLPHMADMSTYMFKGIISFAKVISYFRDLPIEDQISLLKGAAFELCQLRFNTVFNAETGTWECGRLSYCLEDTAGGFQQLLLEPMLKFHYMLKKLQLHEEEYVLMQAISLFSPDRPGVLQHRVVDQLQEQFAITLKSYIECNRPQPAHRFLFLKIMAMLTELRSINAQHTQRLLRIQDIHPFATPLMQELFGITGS
Outline: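 Transient HepG2 transfectants carrying multiplexed reporter transcription units; PXR activity read through a Gal4 chimera. 24 h exposure. RT-PCR/CE fluorescence; upward curve fit referenced to DMSO.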

[16] = ATG_XTT_Cytotoxicity: Cytotoxicity Assessment in the Attagene TRANS-FACTORIAL HepG2 Assay (AID 2283584; active = hit-call score of the fitted dose curve at least 0.9, where 1 is the maximum)
Outline: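 HepG2 cells transiently transfected with GAL4-UAS multiple reporter units, dosed 24 h; cytotoxicity read by XTT as loss of signal versus DMSO baseline.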

[17] = ATG_GLI_CIS: Attagene CIS-FACTORIAL HepG2 Assay for human Zinc Finger Protein GLI1 (AID 2282945); settings: HepG2, Attagene cis-factorial reporter mRNA, GLI element; actives raise or lower the signal
Outline: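 Transiently transfected HepG2 cells report endogenous transcription factor activity via cis-element-driven reporter units. After 24 h compound exposure, reporter mRNA was measured by RT-PCR with capillary electrophoresis; bidirectional fitting against DMSO baseline.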

[18] = ATG_TA_CIS: Attagene CIS-FACTORIAL HepG2 Assay for human TA Basal Promoter (AID 2282964); settings: HepG2 Attagene CIS-factorial TA basal promoter reporter; actives raise or lower the signal
Outline: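 Fluorescence from labelled RT-PCR reporter fragments, separated by capillary electrophoresis, gives the signal. Cells: HepG2 transiently carrying multiple reporter units, 24 h chemical dosing. Gain or loss relative to DMSO.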

[19] = ATG_TGFb_CIS: Attagene CIS-FACTORIAL HepG2 Assay for human Transforming Growth Factor (TGF) (AID 2282967); settings: HepG2 Attagene CIS TGFb reporter, mRNA transcription; actives raise or lower the signal
Outline: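 Bidirectional fitting relative to DMSO gave the endpoint. Underlying data: reporter mRNA from HepG2 cells carrying transiently transfected cis-regulated reporter constructs, harvested 24 h after dosing and analyzed by RT-PCR and capillary electrophoresis.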

[20] = target: Myc proto-oncogene protein (Homo sapiens) (UniProt P01106); assay: ATG_Myc_CIS: Attagene CIS-FACTORIAL HepG2 Assay for human Myelocytomatosis (Myc) Proto-Oncogene Transcription Factor (AID 2282990); settings: HepG2, Attagene cis-reporter transcription factor activity; actives raise or lower the signal
Sequence of Myc proto-oncogene protein (Homo sapiens) (P01106 whole entry, looked up): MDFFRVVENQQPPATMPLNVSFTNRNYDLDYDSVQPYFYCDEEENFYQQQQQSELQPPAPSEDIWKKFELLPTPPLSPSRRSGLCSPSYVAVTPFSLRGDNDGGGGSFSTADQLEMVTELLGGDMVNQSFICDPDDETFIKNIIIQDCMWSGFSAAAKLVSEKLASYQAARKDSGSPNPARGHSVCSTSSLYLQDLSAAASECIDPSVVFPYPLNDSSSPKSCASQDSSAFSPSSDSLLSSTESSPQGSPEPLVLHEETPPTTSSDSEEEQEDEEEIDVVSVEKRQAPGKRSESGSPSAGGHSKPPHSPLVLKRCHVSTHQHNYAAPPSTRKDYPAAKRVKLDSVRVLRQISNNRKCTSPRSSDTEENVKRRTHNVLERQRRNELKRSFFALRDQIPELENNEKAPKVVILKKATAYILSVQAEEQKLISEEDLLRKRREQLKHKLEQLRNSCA
Outline: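 Transiently transfected HepG2 cells bearing cis-promoter reporter units for endogenous transcription factors; 24 h exposure. Reporter mRNA measured by RT-PCR, 6-FAM primer extension, HpaI cut and capillary electrophoresis; bidirectional fit relative to DMSO.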

Measured: AC50

NC(=O)c1ccc([N+](=O)[O-])cc1Cl
not listed: [17] | [18] | [19] | [20]
inactive: all other assays above

Cc1cc2nc3c(=O)[nH]c(=O)nc-3n(C[C@H](O)[C@H](O)[C@H](O)CO)c2cc1C
not listed: [5] | [8] | [15] | [16]
inactive: all other assays above

C=CCOC(=O)C(=C)C
not listed: [8] | [15] | [18]
inactive: all other assays above

Clc1ccc(Sc2cc(Cl)c(Cl)cc2Cl)cc1
active: [15] 2.22 µM
not listed: [7] | [8] | [20]
inactive: all other assays above

C=C(C)C(=O)OCCCCCC
not listed: [15] | [18] | [20]
inactive: all other assays above

CN(C)Cc1cc(C(C)(C)C)c(O)c(C(C)(C)C)c1
active: [12] 37.8 µM
inactive: all other assays above

CCC(C)(CCC(C)C)C(=O)O (stereo unspecified)
not listed: [4] | [7] | [14] | [20]
inactive: all other assays above

CCCOCCC
not listed: [17]
inactive: all other assays above

CCCC(=O)OC/C=C(\C)CCC=C(C)C
not listed: [8] | [14] | [18]
inactive: all other assays above

CC(C)=CCOC(=O)c1ccccc1
not listed: [20]
inactive: all other assays above

CCOC(=O)CC(=O)OCC
not listed: [15] | [16] | [17] | [19]
inactive: all other assays above

O=C(c1ccccc1)c1ccccc1O
active: [2] 162 µM | [6] 148 µM | [8] 129 µM | [11] 156 µM | [20] 135 µM | [15] 34.4 µM
not listed: [14] | [17]
inactive: all other assays above

CCCCCCC1CCC(=O)O1 (stereo unspecified)
not listed: [3] | [4] | [18]
inactive: all other assays above

COC(OC)C(C)c1ccccc1 (stereo unspecified)
not listed: [8] | [17]
inactive: all other assays above

c1ccc(CNc2ncnc3nc[nH]c23)cc1
not listed: [5] | [8] | [17]
inactive: all other assays above

Sc1nc2ccccc2s1
active: [12] 100 µM
not listed: [3] | [8] | [17] | [18]
inactive: all other assays above
